# Assay outcomes deposited in PubChem BioAssay by National Center for Advancing Translational Sciences (NCATS).
# A selection: hits, their analogues and other compounds. The true share with any hit is near 13%.
# AID923 – qHTS Assay for Allosteric/Competitive Inhibitors of Caspase-1: Spectroscopic Profiling in AFC Spectral Region; actives 1.1% (n = 75,000); Potency, µM (doses to about 57.5 µM), for inactives: top-dose fluorescence increase, most hits filed as activators; compound fluorescence, AFC spectral region (405/520 nm); AID 923, 2007; further: potency means the concentration at half of the fitted maximal effect; 0% is about no effect
#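 Compound autofluorescence profiled at 405 nm ex/520 nm em during kinetic caspase 1 run (50 nM enzyme, 5 uM Ac-WEHD-AFC, HEPES pH 7.5, 10 mM DTT). Titration up to 57 uM; baseline from regression intercept, normalized to AFC standard curve.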
# 4-MU autofl – qHTS Assay for Spectroscopic Profiling in 4-MU Spectral Region | compound autofluorescence, 340/450 nm, 4-MU equivalents; stronger effect = higher value | AID 589, 2007 | max dye-equivalent concentration, M | actives 11% (n = 59,000); in the data active means max dye-equivalent concentration above about 10 nM; inconclusive means mostly about 1.1 nM to 9.6 nM
#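 Intrinsic fluorescence at 340/450 nm (ex/em) was read after 15 min at room temperature in pH 8.0, 100 mM Tris. Each compound concentration expressed as 4-MU-equivalent concentration from a six-point 4-MU standard series on each plate.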
# A350 autofl – qHTS Assay for Spectroscopic Profiling in A350 Spectral Region. actives 11% (n = 59,000). Compound autofluorescence, 340/450 nm, Alexa 350 dye-equivalents; stronger effect = higher value. max dye-equivalent concentration, M; in the data active means max dye-equivalent concentration above about 10 nM; inconclusive means mostly about 1.1 nM to 9.6 nM
# HADH2 inh – qHTS Assay for Inhibitors of HADH2 (Hydroxyacyl-Coenzyme A Dehydrogenase, Type II); 3-hydroxyacyl-CoA dehydrogenase type-2 (Homo sapiens), Q99714; recombinant HADH2, NADH fluorescence, beta-hydroxybutyryl-CoA; Potency, µM (doses to about 57.1 µM), inactives show top-dose activity change, negative = inhibition, hits mostly inhibitors; actives 3.4% (n = 73,000); further: potency means the concentration at half of the fitted maximal effect; on the % scale 0 is the no-effect control and ±100 the full control effect; nearly all actives have a fitted effect of over 60% in size
# Target sequence (Q99714 whole entry, looked up, one chain of several): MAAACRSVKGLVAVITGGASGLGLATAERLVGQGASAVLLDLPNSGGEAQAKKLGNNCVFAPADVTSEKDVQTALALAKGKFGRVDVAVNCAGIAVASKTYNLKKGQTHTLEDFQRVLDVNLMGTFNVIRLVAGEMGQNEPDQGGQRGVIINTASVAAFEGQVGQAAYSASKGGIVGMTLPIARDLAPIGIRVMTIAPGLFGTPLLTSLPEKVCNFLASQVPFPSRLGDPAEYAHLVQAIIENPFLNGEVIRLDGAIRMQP
#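 NADH fluorescence (ex 360/em 450 nm) read every 30 s for 4 min; activity taken as last-minus-first time point difference. Enzyme 20 nM, NAD+ 1 mM, beta-hydroxybutyryl-CoA 90 uM, pH 9.0 Tris buffer.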
# HSD17B inhib – qHTS Assay for Inhibitors of HSD17B4, hydroxysteroid (17-beta) dehydrogenase 4; 3-hydroxyacyl-CoA dehydrogenase type-2 (Homo sapiens), Q99714; recombinant HSD17B10, NADH fluorescence kinetic; Potency, µM (top dose mostly 57.1 µM), for the others: top-dose activity change, negative = inhibition, most hits filed as inhibitors; actives 7.6% (n = 75,000); AID 893, 2007;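 further: the protocol describes HADH2 (HSD17B10) and not the HSD17B4 of the title; potency means the concentration at half of the fitted maximal effect; on the % scale 0 is the no-effect control and ±100 the full control effect; nearly all actives have a fitted effect of over 70% in size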
#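 His-tagged E. coli-expressed HADH2 at 20 nM in 100 mM Tris-HCl pH 9.0 with 0.01 % Tween-20, preincubated 15 min with compound at room temperature. Reaction with 1 mM NAD+ and 90 uM beta-hydroxybutyryl coenzyme A; NADH fluorescence (360/450 nm) read kinetically over 4 min, last minus first point.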
# Starred values were filed as active, the others as inactive; i = inactive; ? = inconclusive; / = no result given; [ ] = remark or other dose. Unless noted, the call rests on the fitted dose curve; in most records, active means well fitted curve in the direction sought with a large enough effect; inconclusive means small, poorly fitted or top-dose-only effect, or another doubt; inactive means no such curve, though single readings can be large; an effect the other way counts as inactive or inconclusive.
SMILES,AID923,4-MU autofl,A350 autofl,HADH2 inh,HSD17B inhib
O=C(c1cnccn1)N1CCC2(CC1)CCN(C(c1ccccc1)c1ccccc1)CC2,-4%,i,i,5%,-13%
COc1ccccc1CNC(=O)Cn1cnc2ccccc2c1=O,0%,i,?,-1%,5%
Cc1cc2ncc(C(=O)Nc3ccccc3)c(C)n2n1,0%,i,i,0%,9%
Cc1nc2c3cnn(-c4ccccc4)c3ncn2n1,1%,i,i,10%,?
COC(=O)c1oc2ccc(Br)cc2c1NC(=O)c1ccccc1,-1%,?,1.1e-08M*,?,?
C(=N\n1cnnc1)/c1cn(Cc2ccccc2)c2ccccc12,-2%,/,/,?,-11%
COc1ccc(C#CC2C=CC(Oc3cc(C)cc(C)c3)C(CO)O2)cc1 (stereo not given),-1%[11.5 µM],/,/,0%[11.4 µM],-2%[11.4 µM]
CC(=O)[C@@H](C)CCO[C@@]1(C)OCC[C@@H]1C,2%[11.5 µM],i,i,0%[11.4 µM],3%[11.4 µM]
COC(=O)[C@@]1(Cc2ccccc2)[C@H]2c3cc(C(=O)N4CCCC4)n(Cc4ccccn4)c3C[C@H]2CN1C(=O)c1ccccc1,1%,/,/,-5%,-7%
COc1ccc(CCNc2oc(-c3ccco3)nc2C#N)cc1,1%,?,?,?,32µM*
COc1ccc2cccc(N3CCN(CCNC(=O)c4ccc(F)cc4)CC3)c2c1,-3%,/,/,32µM*,32µM*
COc1cccc(NC(=O)c2oc3ccccc3c2NC(=O)C(C)(C)C)c1,1%,?,?,-24%,-25%
COC(=O)[C@@]1(Cc2ccccc2)[C@H]2c3cc(C(=O)N4CCCC4)n(Cc4ccccc4)c3C[C@H]2CN1C(=O)c1ccccc1,0%,/,/,-1%,12%
O=S(=O)(c1ccccc1)c1nc(-c2ccco2)oc1N1CCOCC1,-1%,i,i,-6%,-18%
C(=N\n1cnnc1)/c1cccc2ccccc12,-1%,1.5e-08M*,1.9e-08M*,?,?
CCN1/C(=C/C(C)=O)Sc2ccc(OC)cc21,-2%,1.1e-08M*,1.4e-08M*,?,-13%
Cc1cc(=O)oc2cc(OCC(O)CN3CCN(c4ccccc4)CC3)ccc12 (stereo not given),1%,?,1.1e-08M*,?,32µM*
Cc1oc2c(CN3CCCC3)c(O)ccc2c(=O)c1Oc1ccccc1Br,16%,3.6e-06M*,4.3e-06M*,32µM*,32µM*
O=C(Cc1c(C(=O)O)[nH]c2ccccc12)Nc1ccc2c(c1)OCO2,0%,i,i,-2%,1%
COCCn1c(=O)[nH]c2cc(C(=O)NCCc3ccc(OC)c(OC)c3)ccc2c1=O,2%,i,?,6%,?
Cc1c(N2C(=O)c3ccc4c5c(ccc(c35)C2=O)CC4)c(=O)n(-c2ccccc2)n1C,4%,/,/,-6%,20µM*
CC(C)C(=O)Nc1ccc(-c2nc3cccnc3o2)cc1,-1%,/,/,i,25µM*
N/C(=N\S(=O)(=O)c1ccc(Cl)s1)c1ccccc1,/,2.2e-08M*,2.5e-08M*,/,/
Cc1noc(C)c1C(=O)N1CCC2(CC1)CCN(c1ncccn1)CC2,0%,i,i,15%,-2%
N#CC1=C(N)OC2=C(C(=O)CCC2)C1c1ccncc1 (stereo not given),2%,i,i,-7%,-3%
CCc1cc(=O)oc2cc(OCC(=O)N3CCc4ccccc43)ccc12,0%,2.7e-07M*,3.5e-07M*,4%,25µM*
